Experimental data as given in ChEMBL document CHEMBL1157539, “Thousands of chemical starting points for antimalarial lead identification” (Nature, 2010).

What follows are compounds tested on Plasmodium falciparum (assay: GSK_TCMDC: Inhibition of Plasmodium falciparum 3D7 in whole red blood cells, using parasite LDH activity as an index of growth. Test compounds present at 2uM).
Type: functional

Row | Structure (SMILES) | Inhibition
1 | CN1CCN(Cc2nc(-c3ccc4c(Nc5ccc(Oc6ccccc6)cc5)ccnc4c3)cs2)CC1 | 100%
2 | Cc1c(CNCCCNc2cc(=O)c3ccccc3[nH]2)sc(-c2ccco2)c1Br.Cl | 93%
3 | Br.CC1(C)NC(N)=NC(=N)N1OCCCCOc1ccccc1 | 95%
4 | COc1cccc(Cc2c(C)nc3nc(N)nc(N)c3c2C)c1.Cl | 95%
5 | Cc1cc(N[C@@H](Cc2ccccc2)C(=O)NCc2cccs2)nc(NCCc2ccccc2)n1.O=C(O)C(F)(F)F | 92%
6 | COc1cccc2c(Oc3ccccc3C)ccnc12 | 85%
7 | CN(c1ccc2c(c1)nc(NCc1ccccc1)n2C)c1ccnc(Nc2ccc(CS(C)(=O)=O)cc2)n1.Cl | 94%
8 | Cc1cc(F)ccc1-c1nc(NCC(O)CNCCc2ccccc2)nc2c1ccc(=O)n2-c1c(F)cccc1F.O=C(O)C(F)(F)F (configuration not stated) | 100%
9 | O=C(NC1CCN(Cc2ccccc2)CC1)c1cc(-c2cccnc2)nc2ccc(Cl)cc12 | 97%
10 | COc1ccc(-c2nc3c(N)nc(N)nc3nc2-c2ccccc2Cl)cc1.COc1ccc(-c2nc3nc(N)nc(N)c3nc2-c2ccccc2Cl)cc1.Cl | 93%
11 | O=C(NCCCCN1CCCC2c3cccc(O)c3CCC21)c1ccc(-c2ccccc2)cc1 (configuration not stated) | 93%
12 | O=C(Cn1cc(C=C2SC(=NC3CCCC3)N(C3CCCC3)C2=O)c2ccccc21)N1CCCC1 | 100%
13 | O=C(O)c1ccc2nc(-c3ccccn3)c(-c3ccccn3)nc2c1 | 97%
14 | Cc1cccc(CN2CCCC3(CCN(Cc4ccccc4O)C3)C2)c1 (configuration not stated) | 99%
15 | CC(C)(C)c1ccc(NC(=O)c2cccc(CN3CCCN(Cc4cccc(C#N)c4)CC3)c2)cc1.O=C(O)C(F)(F)F | 97%
16 | CN1CCN(c2cc(NC(=O)c3ccc(-c4ccc(Cl)cc4)cc3)ccc2Cl)CC1 | 99%
17 | O=C(Nc1ccc(Cl)cc1)c1cc(Cl)ccc1NC(=O)C1CCc2ccccc2O1 (configuration not stated) | 98%
18 | CCOc1cc2c(cc1S(=O)(=O)c1ccc(COc3ccc(C(F)(F)F)cc3)cc1)CCN(C)CC2.Cl | 87%
19 | Br.Oc1ccc(CCNCCCCNCCc2ccc(Cl)cc2)cc1O | 94%

Row | Structure (SMILES) | Inhibition
20 | COc1ccc(CN2CCCC(C(=O)c3ccc(C(F)(F)F)cc3)C2)c(O)c1 (configuration not stated) | 98%
21 | O=C(Nc1cccc(-c2cccc(-c3nc4cc(F)ccc4[nH]3)c2)c1)Nc1ccc(F)c(F)c1F | 100%
22 | O=C(O)C(F)(F)F.O=S(=O)(NCCN1CCCC1)c1ccc(-c2ccc(CNCc3ccccc3)cc2)s1 | 94%
23 | CN(CCO)Cc1ccc(-c2ccc(NS(=O)(=O)c3cccc4cccnc34)cc2)cc1.O=C(O)C(F)(F)F | 99%
24 | CCCCCCN1CCN(Cc2cccc(NC(=O)c3cc4ccccc4o3)c2)CC1.O=C(O)C(F)(F)F | 93%
25 | CN(C)c1ccc(C=Cc2ccc3ccccc3n2)c(Cl)c1 | 94%
26 | Cc1cc(-c2nc3ccc(C(=O)NCc4ccccc4)cc3n2C2CCN(C(=O)c3ccc(-c4ccccc4)cc3)CC2)ccn1 | 95%
27 | Cc1ccc(O)cc1Nc1ccnc2cc(-c3csc(CN(C)CCN(C)C)n3)ccc12 | 100%
28 | COc1cc(C(=O)NCCCN2CCN(c3cccc(Cl)c3)CC2)ccc1-c1cc2cc(Cl)c(Cl)cc2[nH]1 | 100%
29 | COC(=O)c1c(C#N)c(OC)cc(O)c1CSC[C@@H](CN1CCCCC1)Nc1nc(-c2ccc([N+](=O)[O-])cc2)cs1 | 100%
30 | N#Cc1ccc(N/C(=N\c2cccc(Cl)c2Cl)NCc2ccc(Cl)cc2Cl)c(O)c1 | 97%
31 | CCn1c(C2CCN(CCC3CCN(C(=O)/C=C/c4ccc(Cl)c(Cl)c4)CC3)CC2)nc2ccccc21 | 86%
32 | Cc1oc(-c2cccc(Oc3ccccc3)c2)nc1CN(Cc1cnn(C)c1)C(C)C | 89%
33 | O=C(Nc1ccccc1O)C1CCN(c2ncnc3cc(-c4ccc(F)cc4)sc23)CC1 | 97%
34 | COc1ccc(CC(=O)Nc2ccc(Nc3nc(C)cc(N4CCCC4)n3)cc2)cc1 | 100%
35 | CCN(CCCN1CCCCC1)c1cc(C)nc(Nc2cc(C)ccc2C)n1.O=C(O)C(F)(F)F | 93%
36 | O=C(O)C(F)(F)F.O=S(=O)(NCCN1CCCC1)c1ccc(-c2cccc(CNC3Cc4ccccc4C3)c2)cc1 | 99%
37 | O=C(Nc1ccc(C(F)(F)F)cc1)NC1CCN(c2ccnc3ccccc23)CC1.O=C(O)C(F)(F)F | 100%
